Out of some 420,000 compounds screened, about 50,000 (12%) were called active. Where a call stands in place of a potency, no number is given. Inconclusive results (about 26%) are left out. The call rests on the fitted dose curve; in most records, active means well fitted inhibition curve with a large enough effect; inconclusive means small, poorly fitted or top-dose-only effect; inactive means flat fitted curve, though single readings scatter. For the sample, actives were picked, then their nearest neighbours and some compounds at random.
Assay: qHTS for Inhibitors of human tyrosyl-DNA phosphodiesterase 1 (TDP1): qHTS in cells in presence of CPT; further: nearly all actives have a fitted effect of over 55% in size
Conditions: chicken DT40 Tdp1-/-;hTDP1 cells + 20 nM CPT, ATP luminescence, 48 h; series mostly up to 46.2 µM
Summary of the method: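 Chicken DT40 Tdp1-/- cells complemented with human TDP1, 400 cells/well, exposed to compounds plus 20 nM camptothecin for at least 48 h at 37 C; viability read as ATP content by CellTiter-Glo luminescence.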
Potency means the concentration at half of the fitted maximal effect.

| SMILES | Potency |
| --- | --- |
| COC(=O)c1ccc(NC(=O)c2cccc3c2C(=O)N(C2CCCCC2)C3)cc1 | inactive |
| O=S(=O)(NCc1cccnc1)c1ccc(Br)s1 | inactive |
| CC(=O)NC1=NN(C(C)=O)C(C)(CCS(=O)(=O)c2ccc(Cl)c(Cl)c2)S1 (stereo not drawn) | inactive |
| Cc1ccc2c(c1)N(CCCC(=O)NCc1cccnc1)C(=O)CO2 | inactive |
| COc1ccccc1C(=O)N/C(=C/c1ccco1)C(=O)Nc1ccc(C(=O)O)cc1 | inactive |
| O=C(CNC(=O)c1ccc(F)cc1)c1ccccc1 | inactive |
| Cc1ccc(NC(=O)CCOc2ccccc2)cc1S(=O)(=O)Nc1ccccc1Cl | inactive |
| O=C1CC(c2c(F)cccc2Cl)C(n2cncn2)C(O)=C1C1NCCc2ccccc21 (stereo not drawn) | inactive |
| Cc1ccc(NC(=O)CSc2sc3c(O)cc(=O)[nH]c3c2C#N)cc1C | inactive |
| O=C(Cn1c(-c2cscn2)nc2ccccc21)Nc1ccc(Cl)cc1 | 5.8 µM (active) |
| CCOc1ccc2oc(C(=O)N(CC)CC(=O)Nc3ccc(NC(C)=O)cc3)c(C)c2c1 | inactive |
| COc1cc(CNC(=O)c2cc3n(n2)CCCN(Cc2cccc(F)c2)C3=O)cc(OC)c1OC | 16.4 µM (active) |
| Fc1ccc(CNc2nc3ccccc3n3nnnc23)cc1 | inactive |
| COc1ccc(-n2nnnc2-c2nc3ccccc3s2)cc1 | inactive |
| CCOc1ccc(-c2nonc2NC(=O)c2oc3ccc(CC)cc3c2C)cc1 | 18.4 µM (active) |
| CC1Cc2[nH][nH]c(=O)c2C(C2CCCC2)O1 (stereo not drawn) | inactive |
| O=C1NC(c2cccc(Cl)c2)Nc2ccccc21 (stereo not drawn) | 13 µM (active) |
| Cc1cccc(C)c1OCC(=O)NC(Cc1c[nH]c2ccccc12)C(=O)O (stereo not drawn) | inactive |
| CC1Cc2cc(S(=O)(=O)CCC(=O)Nc3ccc(F)c(Cl)c3)ccc2N1C(=O)C1CC1 (stereo not drawn) | 10.3 µM (active) |
| COc1cccc(NC(=O)C(Sc2nc3ccccc3c(=O)n2CC(C)C)c2ccccc2)c1 (stereo not drawn) | inactive |
| CCn1c(NCCc2ccc(OC)c(OC)c2)nc2c1c(=O)n(C)c(=O)n2C | 9.2 µM (active) |
| Cc1ccn2c(Nc3ccc4c(c3)OCCO4)c(-c3ccc(C)s3)nc2c1 | inactive |
| COCCn1c(-c2ccc(OC)c(OC)c2)nc2ccccc21 | inactive |
| CCC1Oc2ccccc2N(CC(=O)NCCCN2CCN(CC)CC2)C1=O (stereo not drawn) | inactive |
| Cc1ccc(CNCc2ccc3c(c2)OCO3)c(C)c1 | inactive |
| Cc1ccc(CNC(=O)c2cccnc2Cl)cc1 | inactive |

| SMILES | Potency |
| --- | --- |
| O=c1[nH]cnc(O)c1C(c1ccc(F)cc1)c1c(O)nc[nH]c1=O | inactive |
| Cn1c(CCNS(=O)(=O)c2ccc(F)cc2)nnc1SCc1cccnc1 | inactive |
| COc1ccc(C(=S)Nc2ccccc2)cc1 | inactive |
| O=C(CSc1nnc2c(n1)[nH]c1ccccc12)NC1CCCCC1 | inactive |
| CC(C)Oc1ccc(CCC(=O)NNC(=S)NCc2ccccc2)cc1 | inactive |
| CCOc1ccc(NC(=O)C2CCCN(C(=O)Nc3ccccc3)C2)cc1 (stereo not drawn) | inactive |
| CNC(=S)NNC(=O)c1ccc(N(C)C)cc1 | inactive |
| CC(C)c1cc(C(=O)O)n[nH]1 | inactive |
| C(=Nc1ccc(/C=C/c2ccnc3ccccc23)cc1)Nc1ccc(/C=C/c2ccnc3ccccc23)cc1 | 10 µM (active) |
| Cc1cccc(-c2noc(CCC(=O)NC3CCCC3)n2)c1 | inactive |
| CO[C@H]1[C@@H]2C=CO[C@@H](O[C@H]3O[C@@H](CO)[C@H](O)[C@@H](O)[C@@H]3O)[C@@H]2[C@@]2(CO)O[C@@H]12 | inactive |
| COc1ccc(CNC(=O)CN2C(=O)c3ccccc3S2(=O)=O)cc1 | inactive |
| CSc1nc2ccccc2cc1/C=C(\C#N)c1ccc(Cl)cc1Cl | inactive |
| O=C(OCCN1C(=O)c2ccccc2C1=O)Oc1ccccc1 | inactive |
| Cc1cccc(N=Nc2c(O)[nH]c3ccc(F)cc23)c1 | inactive |
| Cn1c(=O)c(CCc2ccccc2)nc2cnc(Nc3ccccc3)nc21 | inactive |
| O=C(/C=C/c1ccccc1)Oc1coc(CSc2ncccn2)cc1=O | inactive |
| COc1cc(/C=C2/C(=O)ON=C2C)ccc1OCc1ccccc1F | 11.6 µM (active) |
| CCCN(CCC)S(=O)(=O)c1ccc(C(=O)Nc2sc3c(c2C(=O)OC)CCN(CC)C3)cc1 | 16.4 µM (active) |
| Cc1ccc(NC(=O)CN(C)C(=O)COC(=O)c2nccnc2N)cc1 | inactive |
| CCOC(=O)c1ccc(NC(=O)Cn2c(=O)n(-c3ccc(C)cc3)c(=O)c3c2cnn3C)cc1 | inactive |
| CN(Cc1nc2ccccc2s1)C(=O)c1ccc(F)cc1 | inactive |
| O=c1oc2ccccc2cc1-c1cn(-c2ccccc2)c(=S)[nH]1 | 2.59 µM (active) |
| Cc1ccc(Nc2nc(CSc3nnc(-c4ccncc4)n3-c3ccccc3C)cs2)cc1 | 13 µM (active) |
| O=C1CCCN1C(=O)COc1ccc([N+](=O)[O-])cc1 | inactive |
| CN(Cc1ccccc1)C(=O)c1cn(C)c2ccc(S(=O)(=O)N(C)C3CCCCC3)cc2c1=O | inactive |

| SMILES | Potency |
| --- | --- |
| O=C(COC(=O)c1ccc(O)cc1O)NNC(=O)c1cccs1 | inactive |
| CCC(=O)c1ccc(OCC(O)CN2CC(C)OC(C)C2)cc1 (stereo not drawn) | inactive |
| O=C(NCC1(N2CCCCC2)CCCCC1)c1ccc(NS(=O)(=O)c2ccc(F)cc2)cc1 | inactive |
| COc1ccc(-c2noc(CSc3ccc(C)cc3)n2)cc1 | inactive |
| O=C(CCN1C(=O)/C(=C/c2cccs2)SC1=S)NNC(=O)c1cccc(O)c1 | inactive |
| CN(C(=O)CN1C(=O)CCSc2ccc(S(=O)(=O)N3CCCC3)cc21)c1ccccc1 | inactive |
| CC(=O)c1ccc(N2CCN(CC(O)c3ccccc3)CC2)cc1 (stereo not drawn) | inactive |
| COCCCNS(=O)(=O)c1cccc(S(=O)(=O)c2cccc(S(=O)(=O)NCCCOC)c2)c1 | inactive |
| CCc1cc2c(=O)n(-c3ccccc3)c(SCC(=O)O)nc2s1 | inactive |
| CCCCN=C1C([N+](=O)[O-])=CC=C2C1=NC1(CCCCC1)N2O | inactive |
| CC(=O)NCCC(=O)Nc1nc(-c2ccc3c(c2)OCCO3)cs1 | inactive |
| COc1ccc(-c2cc(=O)c3c(O)cc(O[C@@H]4O[C@H](CO[C@@H]5O[C@@H](C)[C@H](O)[C@@H](O)[C@H]5O)[C@@H](O)[C@H](O)[C@H]4O)cc3o2)cc1O | inactive |
| Cc1ccc(CN2C(=O)SC(Nc3ccccc3)C2=O)cc1 (stereo not drawn) | inactive |
| COc1ccccc1OCCCn1c(-c2ccc(Cl)cc2)nc2ccccc2c1=O | inactive |
| CC(=O)N1N=C(c2ccccc2)OC1c1cccnc1 (stereo not drawn) | inactive |
| Cc1ccc(NC(=O)c2ccc(Cl)nc2)cc1S(=O)(=O)N1CCOCC1 | 10.3 µM (active) |
| CCN(CCCNC(=O)c1cc(Nc2ccc(OC)cc2)nc2ccccc12)c1cccc(C)c1 | 20.6 µM (active) |
| COc1cc2[nH]c(=S)n(Cc3ccc(F)cc3)c(=O)c2cc1OC | inactive |
| O=C(NCc1ccco1)/C(=C/c1cccc([N+](=O)[O-])c1)NC(=O)c1ccco1 | inactive |
| O=S(=O)(Cc1nnnn1-c1ccccc1)c1ccccc1 | inactive |
| CN(c1ccccc1)S(=O)(=O)c1ccc(Cl)c(C(=O)NCCc2c[nH]c3ccccc23)c1 | 14.6 µM (active) |
| Cc1cc(C(=O)Nc2c(C)nn(Cc3ccccc3)c2C)on1 | inactive |
| O=C(N[C@H]1C/C=C\C(c2ccc(F)cc2)N(Cc2ccccc2)C(=O)C1)OCC1c2ccccc2-c2ccccc21 (stereo partly drawn) | 18.4 µM (active) |
| CC1CCN(C(=O)Cn2cc(C(=O)c3ccco3)c3ccccc32)CC1 | inactive |
| Cc1cc(C)nc(NS(=O)(=O)c2ccc(NC(=O)c3cc(=O)c4ccc(C)c(C)c4o3)cc2)n1 | inactive |
| COc1ccc(-c2cn3nc(N4CCCC(C(=O)NCCCOC(C)C)C4)sc3n2)cc1 (stereo not drawn) | 13 µM (active) |

| SMILES | Potency |
| --- | --- |
| O=C(COC(=O)/C=C/c1cccs1)NC1CCCCC1 | inactive |
| COc1ccc(/C=C/CN2CCN(Cc3ccc(C)cc3)C(CCO)C2)cc1 (stereo not drawn) | inactive |
| O=C(/C=C/c1ccc2c(c1)OCO2)NCc1ccc(F)cc1 | inactive |
| CCOC(=O)C1CCCN(C(=O)CN(c2ccc(OC)cc2)S(=O)(=O)c2c(C)noc2C)C1 (stereo not drawn) | inactive |
| Cc1cc(C)c(S(=O)(=O)c2ccccc2)c(OC(=O)c2c(F)cccc2Cl)n1 | inactive |
| C=CCO/N=C/C1=C(O)C(C(=O)OC)C(C)(C)CC1=O (stereo not drawn) | inactive |
| Cc1cc2nnc(SCC(=O)N3CCN(c4ccccc4)CC3)n2c(N)n1 | inactive |
| CC(C)C(NC(=O)c1c(F)cccc1F)C(=O)NNC(=O)c1ccccc1 (stereo not drawn) | inactive |
| CN1OC[C@@H]2CN[C@H](c3ccc(-c4ccccc4)cc3)C[C@@H]21 | inactive |
| COc1ccc(CCC(=O)c2ccc(OC)cc2)cc1 | inactive |
| COc1ccc(C2=NO[C@@H]3C(=O)N(Cc4ccccc4)C(=O)[C@H]23)cc1OC | inactive |
| CCOC(=O)N1CCN(C(=O)c2cc3c(-c4ccc(Cl)cc4)nn(C)c3s2)CC1 | 16.4 µM (active) |
| Cc1ccccc1S(=O)(=O)NC(=O)C1(C)CCN1C(=O)C1(c2ccc(Cl)cc2)CC1 (stereo not drawn) | inactive |
| CN(c1ccccc1)S(=O)(=O)c1ccc(Cl)c(C(=O)OCC(=O)NCc2ccco2)c1 | inactive |
| CC(OC(=O)c1cc2ccccc2o1)C(=O)Nc1ccc(N2CCOCC2)cc1 (stereo not drawn) | inactive |
| O=C(Nc1ccncc1)c1ccc(Cl)c([N+](=O)[O-])c1 | 11.6 µM (active) |
| Cc1ccc(-c2nc3ccc(Br)cn3c2Cc2ccccc2C(F)(F)F)cc1 | 16.4 µM (active) |
| COc1ccc(CCNC(=O)CS(=O)(=O)Cc2nc(-c3ccc(C)cc3)oc2C)cc1OC | inactive |
| Cc1ccc(Cl)cc1NC(=O)C1CCCN(c2cnccn2)C1 (stereo not drawn) | inactive |
| Cc1cccc(C(=O)Nc2ccccc2-c2nnn(CC(=O)Nc3ccc4c(c3)OCCO4)n2)c1 | inactive |
| Cc1cccc(Nc2cc(C)nc(-n3nc(C)cc3C)n2)c1 | 3.26 µM (active) |
| O=C(CSCc1c(Cl)cccc1Cl)NN1C(=O)c2ccccc2C1=O | inactive |
| COc1ccccc1NC(=O)c1oc2ccccc2c1NC(=O)C(C)C | 10.3 µM (active) |
| COc1ccc(NC(=O)N2CC3(CCN(C(C)=O)CC3)C2)cc1 | inactive |
| Cc1ccccc1-c1nc(SCC(=O)N(C)c2ccccc2)c2c(=O)n(C)c(=O)n(C)c2n1 | 20.6 µM (active) |

Source: PubChem BioAssay AID686979 (National Center for Advancing Translational Sciences (NCATS), 2013)
